# ± gives the standard deviation of the averaged measurements.
# Test system: E. coli BW25113 marRABp lux reporter
# Experiment: promoter activity interaction Z-score (Lux/OD deviation from empty-vector control); higher = stronger promoter induction by the compound
# Protocol: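 E. coli BW25113 (wild type or ΔmarA/ΔsoxS/Δrob) carrying pTU175 luxCDABE promoter reporters was grown in LB in 384-well plates at 37°C with each of 94 compounds at 4 two-fold concentrations, in biological duplicates. Luminescence and OD600 were read every 30 min for 12 h and integrated as AUC over 8 h (0-8 h WT, 1-9 h mutants). Lux AUC was divided by OD AUC; the interaction score is the residual of a Huber robust fit of each promoter against the empty-vector control, then Z-transformed per promoter.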
compound,measurement,setting,value
C[C@@H]1O[C@@H]1P(=O)(O)O [Fosfomycin],promoter activity interaction Z-score,"0.011 µg/ml, genetic background: wild type",0.112 ± 0.27
same,promoter activity interaction Z-score,"0.011 µg/ml, genetic background: ΔmarA",0.0292 ± 0.18
same,promoter activity interaction Z-score,"0.011 µg/ml, genetic background: Δrob",-0.0327 ± 0.12
same,promoter activity interaction Z-score,"0.011 µg/ml, genetic background: ΔsoxS",0.00491 ± 0.17
same,promoter activity interaction Z-score,"0.023 µg/ml, genetic background: wild type",0.0365 ± 0.015
same,promoter activity interaction Z-score,"0.023 µg/ml, genetic background: ΔmarA",0.0557 ± 0.48
same,promoter activity interaction Z-score,"0.023 µg/ml, genetic background: Δrob",-0.0686 ± 0.17
same,promoter activity interaction Z-score,"0.023 µg/ml, genetic background: ΔsoxS",-0.0756 ± 0.00091
same,promoter activity interaction Z-score,"0.046 µg/ml, genetic background: wild type",-0.461 ± 0.53
same,promoter activity interaction Z-score,"0.046 µg/ml, genetic background: ΔmarA",-0.206 ± 0.0084
same,promoter activity interaction Z-score,"0.046 µg/ml, genetic background: Δrob",-0.0852 ± 0.1
same,promoter activity interaction Z-score,"0.046 µg/ml, genetic background: ΔsoxS",0.136 ± 0.17
same,promoter activity interaction Z-score,"0.091 µg/ml, genetic background: wild type",1.62 ± 0.061
same,promoter activity interaction Z-score,"0.091 µg/ml, genetic background: ΔmarA",1.31 ± 0.6
same,promoter activity interaction Z-score,"0.091 µg/ml, genetic background: Δrob",0.576 ± 0.054
same,promoter activity interaction Z-score,"0.091 µg/ml, genetic background: ΔsoxS",1.75 ± 0.052
CN(C)c1ccc(O)c2c1C[C@H]1C[C@H]3[C@H](N(C)C)C(O)=C(C(N)=O)C(=O)[C@@]3(O)C(O)=C1C2=O [Minocycline],promoter activity interaction Z-score,"0.062 µg/ml, genetic background: wild type",-0.0844 ± 0.21
same,promoter activity interaction Z-score,"0.062 µg/ml, genetic background: ΔmarA",0.0361 ± 0.21
same,promoter activity interaction Z-score,"0.062 µg/ml, genetic background: Δrob",0.129 ± 0.094
same,promoter activity interaction Z-score,"0.062 µg/ml, genetic background: ΔsoxS",-0.0813 ± 0.0076
same,promoter activity interaction Z-score,"0.12 µg/ml, genetic background: wild type",0.341 ± 0.081
same,promoter activity interaction Z-score,"0.12 µg/ml, genetic background: ΔmarA",0.0649 ± 0.098
same,promoter activity interaction Z-score,"0.12 µg/ml, genetic background: Δrob",0.115 ± 0.4
same,promoter activity interaction Z-score,"0.12 µg/ml, genetic background: ΔsoxS",0.221 ± 0.22
same,promoter activity interaction Z-score,"0.25 µg/ml, genetic background: wild type",0.449 ± 0.55
same,promoter activity interaction Z-score,"0.25 µg/ml, genetic background: ΔmarA",0.264 ± 0.17
same,promoter activity interaction Z-score,"0.25 µg/ml, genetic background: Δrob",0.436 ± 0.19
same,promoter activity interaction Z-score,"0.25 µg/ml, genetic background: ΔsoxS",0.173 ± 0.13
same,promoter activity interaction Z-score,"0.49 µg/ml, genetic background: wild type",3.58 ± 0.53
same,promoter activity interaction Z-score,"0.49 µg/ml, genetic background: ΔmarA",3.1 ± 1.2
same,promoter activity interaction Z-score,"0.49 µg/ml, genetic background: Δrob",1.07 ± 0.62
same,promoter activity interaction Z-score,"0.49 µg/ml, genetic background: ΔsoxS",2.67 ± 0.47
NC(N)=S [Thiourea],promoter activity interaction Z-score,"4.8 µg/ml, genetic background: wild type",-0.23 ± 0.42
same,promoter activity interaction Z-score,"4.8 µg/ml, genetic background: ΔmarA",-0.11 ± 0.25
same,promoter activity interaction Z-score,"4.8 µg/ml, genetic background: Δrob",-0.246 ± 0.076
same,promoter activity interaction Z-score,"4.8 µg/ml, genetic background: ΔsoxS",-0.231 ± 0.24
same,promoter activity interaction Z-score,"9.5 µg/ml, genetic background: wild type",-0.161 ± 0.13
same,promoter activity interaction Z-score,"9.5 µg/ml, genetic background: ΔmarA",0.055 ± 0.11
same,promoter activity interaction Z-score,"9.5 µg/ml, genetic background: Δrob",-0.0456 ± 0.0082
same,promoter activity interaction Z-score,"9.5 µg/ml, genetic background: ΔsoxS",-0.157 ± 0.14
same,promoter activity interaction Z-score,"19 µg/ml, genetic background: wild type",-0.209 ± 0.12
same,promoter activity interaction Z-score,"19 µg/ml, genetic background: ΔmarA",-0.407 ± 0.02
same,promoter activity interaction Z-score,"19 µg/ml, genetic background: Δrob",-0.154 ± 0.11
same,promoter activity interaction Z-score,"19 µg/ml, genetic background: ΔsoxS",-0.149 ± 0.038
same,promoter activity interaction Z-score,"38.1 µg/ml, genetic background: wild type",-0.45 ± 0.34
same,promoter activity interaction Z-score,"38.1 µg/ml, genetic background: ΔmarA",-0.162 ± 0.17
same,promoter activity interaction Z-score,"38.1 µg/ml, genetic background: Δrob",-0.0285 ± 0.12
same,promoter activity interaction Z-score,"38.1 µg/ml, genetic background: ΔsoxS",-0.0935 ± 0.032
